# Sampled rows, rich in hits. Any-hit rate of the full collection: about 2.3%.
# M1 PAM = positive allosteric modulators of human M1 muscarinic receptor. CHO-K1 hM1, Fluo-8 calcium fluorescence, ACh EC20; 0% = ACh EC20, 100% = maximal ACh. activation, % at 3 µM. hit rate 0.088% among 360,000; in the data active means activation above about 19%, passing the limit was not always enough
# Target sequence (P11229 whole entry, looked up): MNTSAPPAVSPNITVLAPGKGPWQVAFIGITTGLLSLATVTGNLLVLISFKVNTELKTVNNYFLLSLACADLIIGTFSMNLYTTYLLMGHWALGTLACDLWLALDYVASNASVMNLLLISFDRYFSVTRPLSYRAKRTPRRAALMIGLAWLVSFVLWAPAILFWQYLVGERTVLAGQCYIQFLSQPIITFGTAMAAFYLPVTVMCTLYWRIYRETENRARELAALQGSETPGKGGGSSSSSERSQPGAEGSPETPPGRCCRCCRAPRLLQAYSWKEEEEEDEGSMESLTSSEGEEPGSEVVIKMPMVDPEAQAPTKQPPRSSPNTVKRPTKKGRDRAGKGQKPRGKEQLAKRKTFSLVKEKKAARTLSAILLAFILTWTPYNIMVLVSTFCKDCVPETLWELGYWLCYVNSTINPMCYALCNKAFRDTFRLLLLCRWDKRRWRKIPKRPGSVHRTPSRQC
# M1 ag parental = counter-screen for M1 agonists: effect in parental CHO-K1 cells | Fluo-8 calcium fluorescence; scaled to maximal ATP response, vehicle zero | AID 602248 | hit rate 0.48% among 360,000 | activation, % at 3 µM; in the data active means activation above about 15%;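 further: untransfected CHO-K1 host cells lacking M1 receptor as counterscreen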
# M1 antag = human CHRM1 antagonism. P11229. inhibition, % at 3 µM. CHO-K1 hM1, Fluo-8 calcium fluorescence, ACh EC80 antagonist. hit rate 1.3% among 360,000. AID 588852;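 active means percent inhibition above its own plate's cutoff, namely the mean of that plate's compound wells plus 3 SD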;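 further: peak over basal fluorescence ratio during 140 s after agonist addition; 0% = ACh EC80 plus DMSO and 100% = DMSO alone without agonist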
# CHRM1 agonist = human M1 muscarinic receptor agonism; P11229; CHO-K1 hM1, Fluo-8 calcium fluorescence, agonist mode; 0% DMSO, 100% acetylcholine EC100; activation, % at 3 µM; hit rate 0.33% among 360,000;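 active means activation above the run's mean compound activation plus 3 SD, cut at about 16% in these data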;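 further: peak over basal fluorescence ratio within a 140 s kinetic read after compound addition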
# CHO-K1 Ca antag = M1 antagonist counterscreen hit in parental CHO-K1 cells; hit rate 0.6% among 360,000; ATP-induced calcium, Fluo-8 fluorescence; inhibition, % at 3 µM;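 active means inhibition above a per-plate cutoff, the plate's mean sample inhibition plus 3 SD, cut at about 24% in these data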;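 further: 0% = DMSO plus EC80 ATP and 100% = DMSO alone without ATP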
# CHO-K1 Ca PAM = nonselective activator or artifact in parental CHO-K1 calcium assay; hit rate 0.02% among 360,000; AID 602247; ATP EC20, Fluo-8 calcium fluorescence; 0% at ATP EC20, 100% at ATP max; activation, % at 3 µM;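 active means activation above the run cutoff, the mean activation of all test compounds plus 3 SD, cut at about 40% in these data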;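 further: peak over basal fluorescence ratio in a 140 s read after ATP addition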
# * hit, by the source's call; . = no result shown.
SMILES,M1 PAM,M1 ag parental,M1 antag,CHRM1 agonist,CHO-K1 Ca antag,CHO-K1 Ca PAM
O=C(Nc1ccc(Cl)cc1)C1Cc2c(-c3ccccc3)ccnc2O1 (stereo not drawn),6,2,-14,-2,-10,12
Cc1cccnc1C(NC(=O)C1CCN(CCCc2ccccc2)CC1)c1ccc(F)cc1 (stereo not drawn),-2,0,-6,-8,-9,13
CCOC(=O)C1(C)CCN1C(=O)c1cncc(Br)c1 (stereo not drawn),12,1,-18,-3,1,10
CCCn1c(=O)c(C(=O)NNC(=O)c2ccccc2Cl)c(O)c2ccccc21,-16,21*,10,30*,-12,-1
OC(COCC1CC=CCC1)Cn1cnc2ccccc21 (stereo not drawn),24*,1,-12,2,-8,12
CCCCCC[n+]1c(-c2ccc(Cl)cc2Cl)csc1Nc1ccccc1,1,0,-7,-3,6,9
Cc1ccccc1CSc1nn2c(=O)c(C)nnc2s1,-9,0,26,-4,24*,-20
COc1cccc(CN(C)CCCn2cnc3c(SC)ncnc32)c1,9,1,-14,-9,-17,22
C=CCN(C(=O)CCC(=O)Nc1cc(C)on1)C(C(=O)NC1CCCC1)c1cccnc1 (stereo not drawn),-2,0,6,-2,24*,-7
O=c1[nH]cc(CCCc2ccccc2)c(=O)[nH]1,9,0,-6,-1,-15,18
O=C(Nc1ncc(S(=O)(=O)c2ccc([N+](=O)[O-])cc2)s1)c1ccccc1F,-17,3,32*,30*,-7,13
CC(C)Cn1c(=O)c(C(=O)Nc2ccncc2)c(O)c2ccccc21,-24,0,99*,-7,-8,19
CC1CC(C)CN(CCOCCSc2ccc(Cl)cc2)C1 (stereo not drawn),-21,3,35*,-4,-2,7
COc1ccc(N2CCN(C(=S)Nc3ccccc3)CC2)cc1,5,2,-9,-2,0,10
CC(C)(C)c1ccc(CC(=O)N2CCC2(C)C(=O)Nc2ccc3[nH]ncc3c2)cc1 (stereo not drawn),-12,10,11,3,2,-1
Cc1noc(C)c1C(=O)N(C)C[C@@H]1OCc2ccccc2-c2c(n(C)c3ccccc23)C(=O)N([C@H](C)CO)C[C@H]1C,8,0,-15,-4,1,1
CC1=CC(=O)C=C(C)C1=NOS(=O)(=O)c1ccccc1,4,11,18*,11,-3,20
O=c1[nH][nH]c2c1[C@H](c1ccc(Cl)cc1)O[C@H](C1CC1)C2,.,0,.,.,-1,0
O=C(Nc1cccc(Cl)c1N1CCOCC1)c1cccnc1Cl,11,22*,-2,4,-1,8
CCOc1ccc(Oc2ccc(NS(=O)(=O)c3ccc(CCC(=O)O)cc3)cc2)cc1,-1,1,7,-1,-8,7
CN(C)/C=N/C(=S)Nc1cc(Cl)cc(Cl)c1,1,18*,1,-4,10,4
CC(C)Nc1nc(NCCOc2ccccc2)c2sccc2n1,-10,4,9,-6,15,-9
CCCc1c(-c2ccc(Cl)cc2)ncn1Cc1ccccc1OC,.,16*,.,.,3,9
COc1cccc(-c2cccc(-c3nc(C(=O)NCCCN4CCOCC4)cc4c3[C@H](CCO)N(S(=O)C(C)(C)C)C4)c2)c1 (stereo partly drawn),-5,8,-7,-1,-19,6
CN(Cc1cccc2cnccc12)C(=O)c1cc(COc2ccc(F)cc2F)on1,-8,11,15,-2,10,-22
SMILES,M1 PAM,M1 ag parental,M1 antag,CHRM1 agonist,CHO-K1 Ca antag,CHO-K1 Ca PAM
O=S1(=O)N[C@@H](Cc2ccccc2)COc2cccc(N3CCC[C@@H]3CO)c21,.,1,.,.,-16,8
CN1OC[C@@H]2CN(C(=O)NC3CCCCC3)[C@H](c3ccc(N4CCCCC4)cc3)C[C@@H]21,13,0,-10,-8,3,13
CCOC(=O)CSc1nc2c(sc(=S)n2-c2ccccc2OC)c(=O)n1Cc1ccco1,-7,0,3,-3,28*,-1
O=C(OCC(=O)N(CCc1ccccc1)Cc1ccccc1)c1ccc(F)c(S(=O)(=O)N2CCOCC2)c1,-1,2,-2,-4,-17,8
COc1ccc(S(=O)(=O)N2CCc3ccccc32)cc1C(=O)O,5,2,-15,-5,-17,23
OC[C@@H]1CN(Cc2ccc(Cl)cc2)C[C@H](n2cnc3c(NCc4ccc(F)cc4)ncnc32)O1,2,4,-2,-1,-2,16
CCN(C)C1CN(Cc2cn(Cc3cc(C)cc(C)c3)nn2)S(=O)(=O)C1 (stereo not drawn),.,0,.,.,1,-1
CCOc1ccc(CCNS(=O)(=O)c2ccc3c(c2)oc(=O)n3C)cc1OCC,8,15*,-4,11,11,4
CC(NC(=O)c1ccc(Cl)cc1Cl)C(c1ccccc1)N1CCOCC1 (stereo not drawn),11,1,-11,-13,9,16
CN(C)[C@@H]1CCC[C@@H]1OC(=O)C(c1ccccc1)c1ccccc1,-25,2,31*,-8,-8,20
c1ccc(-c2nnc3oc(-c4cccs4)nn23)cc1,1,2,-4,-2,0,-2
C=CC(=O)Nc1cccc(Nc2nc(N[C@H]3CC[C@H](N(C)C)CC3)nc3c2ncn3C(C)C)c1,5,0,-7,-11,-3,4
CCN(CC)S(=O)(=O)c1ccc(NC(=O)Nc2cccc(C(F)(F)F)c2)cc1,-11,11,30*,2,28*,0
O=C(Nc1cccc(F)c1)Nc1cccc(Cl)c1,-21,16*,43*,3,30*,-9
CC[N+](C)(CC)CCC/C(=N/O)C(O)(c1ccccc1)c1ccccc1,-20,1,64*,-3,-5,14
Cc1ccc(S(=O)(=O)n2c(C)nc3cc(C)ccc32)cc1,1,0,-2,-1,-10,3
COc1ccc(CN2CCCCCC2)cc1,4,0,-6,-8,25*,-22
O=C(c1cccc(N2C(=O)c3ccccc3C2=O)c1)N1CCCCCC1,2,1,1,-3,-6,2
O=C1CNC(=O)/C1=C\N1CCN(C(c2ccccc2)c2ccccc2)CC1,-26,1,43*,-6,-12,25
CC1(c2ccccc2)NC(=O)N(CC(=O)Nc2ccccc2N2CCCCC2)C1=O (stereo not drawn),6,6,-3,22*,-11,17
